Screens from PubChem BioAssay.
Hits are enriched below; roughly 1.3% of the tested compounds scored in any of these assays.
NCOA1 inh – human NCOA1 inhibition | Q15788 | HEK293 GAL4-SRC1 luciferase reporter, luminescence | inhibition, % at 3.6 µM | 0.12% of 360,000 active;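 active = inhibition above the campaign mean plus 3 SD, with each screening campaign given its own cutoff, cut at about 60% in these data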
LRH-1 inv ag – NR5A2 inverse agonism in reporter assay; O00482; HEK293T StAR-luciferase reporter, LRH-1 transfected, 24 h; inhibition, % at 3.6 µM; 0.13% of 360,000 active;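 active = inhibition above the mean inhibition of all tested compounds plus 3 SD, cut at about 73% in these data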
SRC3 inh – inhibitors of human steroid receptor coactivator 3 (SRC3); Q9Y6Q9; HEK293 GAL4-SRC3 luciferase reporter, luminescence; inhibition, % at 3.6 µM; 0.17% of 360,000 active; AID 588352;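 active = inhibition above a per-campaign cutoff, the mean of all compounds plus 3 SD, cut at about 60% in these data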;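 also: higher means less SRC3-driven luciferase light from the GAL4 reporter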
Target sequence (Q9Y6Q9 whole entry, looked up, the tested form may be a part): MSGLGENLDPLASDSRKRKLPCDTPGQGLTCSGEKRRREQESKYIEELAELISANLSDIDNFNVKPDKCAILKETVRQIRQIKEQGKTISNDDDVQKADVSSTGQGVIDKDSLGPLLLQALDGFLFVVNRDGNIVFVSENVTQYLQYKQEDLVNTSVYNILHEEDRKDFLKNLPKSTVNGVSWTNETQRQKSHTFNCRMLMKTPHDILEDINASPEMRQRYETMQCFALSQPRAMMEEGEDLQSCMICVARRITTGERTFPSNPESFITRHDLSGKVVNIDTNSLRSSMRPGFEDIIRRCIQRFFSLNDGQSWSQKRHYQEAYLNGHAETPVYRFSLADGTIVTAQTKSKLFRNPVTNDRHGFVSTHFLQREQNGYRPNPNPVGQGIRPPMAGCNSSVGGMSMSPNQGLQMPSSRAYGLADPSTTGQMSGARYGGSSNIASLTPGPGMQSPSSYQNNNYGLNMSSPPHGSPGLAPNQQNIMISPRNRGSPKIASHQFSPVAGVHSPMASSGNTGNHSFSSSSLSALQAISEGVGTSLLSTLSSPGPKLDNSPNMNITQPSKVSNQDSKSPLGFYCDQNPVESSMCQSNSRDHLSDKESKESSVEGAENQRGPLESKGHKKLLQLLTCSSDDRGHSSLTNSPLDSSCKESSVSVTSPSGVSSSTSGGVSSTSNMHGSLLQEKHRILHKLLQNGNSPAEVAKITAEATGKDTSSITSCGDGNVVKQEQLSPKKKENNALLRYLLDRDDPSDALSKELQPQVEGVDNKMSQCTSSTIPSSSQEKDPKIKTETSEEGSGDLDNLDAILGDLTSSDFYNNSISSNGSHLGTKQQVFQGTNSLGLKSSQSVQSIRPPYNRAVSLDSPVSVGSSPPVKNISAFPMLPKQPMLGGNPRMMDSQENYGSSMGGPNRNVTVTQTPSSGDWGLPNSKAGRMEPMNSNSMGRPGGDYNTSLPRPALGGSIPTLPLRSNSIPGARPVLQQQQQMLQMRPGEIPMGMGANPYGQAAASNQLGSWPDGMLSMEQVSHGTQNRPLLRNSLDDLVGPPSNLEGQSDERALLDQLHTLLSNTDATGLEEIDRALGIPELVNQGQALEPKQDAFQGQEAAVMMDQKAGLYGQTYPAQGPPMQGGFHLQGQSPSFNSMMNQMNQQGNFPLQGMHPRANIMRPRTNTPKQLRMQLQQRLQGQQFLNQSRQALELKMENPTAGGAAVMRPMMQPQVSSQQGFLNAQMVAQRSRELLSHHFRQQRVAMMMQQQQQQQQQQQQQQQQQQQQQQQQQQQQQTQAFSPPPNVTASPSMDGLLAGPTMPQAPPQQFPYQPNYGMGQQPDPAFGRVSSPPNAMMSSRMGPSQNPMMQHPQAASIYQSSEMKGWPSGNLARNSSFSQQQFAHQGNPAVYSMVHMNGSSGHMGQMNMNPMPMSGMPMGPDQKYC
COUP-TFII inh – inhibitors of human COUP-TFII (NR2F2); 0.7% of 370,000 active; inhibition, % at 8.6 µM; AID 686940; P24468; HEK293T NGFI-A luciferase reporter, luminescence;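 active = inhibition above a per-plate cutoff, mean inhibition of test wells between control levels plus 3 SD, cut at about 38% in these data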;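 also: cells cotransfected with COUP-TFII expression vector driving the NGFI-A reporter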
Gli-Sufu block – blocks Gli-Sufu signaling in a luciferase reporter; Sufu-KO-LIGHT fibroblasts, Gli luciferase reporter luminescence; inhibition, % at 5 µM; 0.74% of 340,000 active;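 active = inhibition above about 55%, limit read from the data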
SRC2 inh – inhibits human steroid receptor coactivator 2; Q15596; HEK293 GAL4-SRC2 luciferase reporter, luminescence; inhibition, % at 9 µM; 0.17% of 370,000 active;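 active = inhibition above the mean inhibition of all tested compounds plus 3 SD, set per campaign, cut at about 52% in these data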
Gal4-VP16 ctr – inhibits VP16 reporter, flagging COUP-TFII antagonist hits; shares compounds with COUP-TFII inh; HEK293 Gal4-VP16 luciferase reporter, luminescence; inhibition, % at 8.5 µM; 25% of 2,500 active; in the data active = inhibition above about 13%
NR2F2 inh conf – confirmation of human COUP-TFII (NR2F2) inhibitors. shares compounds with COUP-TFII inh. HEK293 NGFI-A luciferase reporter, luminescence. inhibition, % at 8.5 µM. 45% of 2,500 active. AID 687008;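 active = mean inhibition over three repeats above a set limit taken from the earlier primary screen, cut at about 38% in these data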
A number is an active result; – = inactive; · = no result shown.

SMILES	NCOA1 inh	LRH-1 inv ag	SRC3 inh	COUP-TFII inh	Gli-Sufu block	SRC2 inh	Gal4-VP16 ctr	NR2F2 inh conf
CCOCCCNC(=S)N1CCN(c2nc(-c3ccc(F)cc3)cs2)CC1	–	–	–	59.2	–	–	–	41.5
CC(C)C[C@H]1COc2cc(Br)ccc2S(=O)(=O)N1Cc1cn(CCC2OCCO2)nn1	·	·	·	–	·	–	·	·
CCCCCOc1ccc(Br)cc1CSC(=N)N	–	–	–	65.5	66.3	–	15.7	47.3
Brc1ccc(-c2csc3[n+]2CCCCC3)cc1	–	–	–	–	–	–	·	·
COC(=O)c1c(-c2cccc3ccccc23)csc1NC(=O)Cc1ccc(OC)c(OC)c1	–	–	–	41.3	–	–	–	–
O=C(Nc1nonc1NC(=O)c1cccs1)c1cccs1	–	–	–	49	–	–	–	–
O=C(c1ccco1)N1CCN(c2ncnc3c2[nH]c2ccc(Br)cc23)CC1	–	–	–	–	–	–	·	·
COCCN1CCN(C(=O)c2ccc3nc(Cc4ccc(OC)c(OC)c4)oc3c2)CC1	–	–	–	49	–	–	–	48
COc1ccc(-c2nsc3c(N4CCCCC4)ncnc23)cc1	–	–	–	57	–	–	–	63
Cc1ccc(NC(=O)C2(C)CCN2C(=O)C2(c3ccc(Cl)cc3)CC2)cc1 (stereo not drawn)	–	–	–	–	·	–	·	·
O=C(OCCN1CCCC12CCC(c1ccccc1)CC2)c1ccccc1 (stereo not drawn)	·	·	·	–	·	–	·	·
Cc1cc(N2CCN(S(=O)(=O)c3ccc(Cl)cc3)CC2)c2ccccc2n1	–	–	–	40.9	–	–	–	–
COCC1CCCN(C(=O)c2cc(COc3ccc4ncccc4c3)on2)C1 (stereo not drawn)	–	–	–	66.7	55.8	–	–	59.8
O=C(Nc1ccc(Oc2cccnc2)cc1)C1CCN(Cc2cc(Cl)ccc2O)CC1	–	–	–	61.5	–	–	–	48.2
CCN(CC)S(=O)(=O)c1ccc(NC(=O)c2ccc(CN3CCOCC3)cc2)cc1	–	–	–	71	–	–	–	64
COc1ccc(OC)c(C2(O)CSC(=Nc3cccnc3)N2Cc2ccco2)c1 (stereo not drawn)	–	–	–	–	–	–	·	·
CCOC(=O)COc1ccc(S(=O)(=O)NCc2ccncc2)cc1	–	–	–	49	–	–	–	–
CCOC(=O)N1CCC(NC(=O)c2ccc3c(c2)N(C)C(=O)/C(=C/c2cccc(OC)c2)S3)CC1	–	–	–	40	–	–	–	53
C=CCN1[C@H](CC(C)C)COc2cc(N3CCCC3)ccc2S1(=O)=O	·	·	·	–	·	–	·	·
O=C(NCc1ccncc1)C1Cc2c(-c3ccccc3Oc3ccccc3)ccnc2O1 (stereo not drawn)	–	–	–	38	·	–	–	–
CC(=O)CSc1ccc(-c2nc3cc(C)c(C)cc3[nH]2)cn1	–	–	–	53.8	–	63.4	–	–
COc1cc(SC)ccc1C(=O)N1CCN(Cc2ccc3c(c2)OCO3)CC1	–	–	–	48	–	–	–	–
CC[N+](C)(CC)CCOC(=O)C(O)(c1ccccc1)C1CCCCC1 (stereo not drawn)	–	–	–	–	–	–	·	·
CC(C)Cn1c(N)c(C(=O)COC(=O)CC23CC4CC(CC(C4)C2)C3)c(=O)n(C)c1=O	–	–	–	45	–	–	–	57
Cc1nc2ccccc2c2oc(C(=O)N3CCC(N4CCCCC4)CC3)cc12	–	–	–	·	–	·	·	·
SMILES	NCOA1 inh	LRH-1 inv ag	SRC3 inh	COUP-TFII inh	Gli-Sufu block	SRC2 inh	Gal4-VP16 ctr	NR2F2 inh conf
CCOc1ccc(N(CC(=O)Nc2c(C)n(C)n(-c3ccccc3)c2=O)S(=O)(=O)c2cc(OC)ccc2OC)cc1	·	·	·	–	·	–	·	·
O=C1C(Cc2ccc(Br)cc2)SC(=Nc2ccccc2)N1c1ccccc1 (stereo not drawn)	–	–	–	–	–	–	·	·
Cc1cc(N2CCN(C(=O)Oc3ccc([N+](=O)[O-])cc3)CC2)c2ccccc2n1	·	–	·	43.0	·	–	–	–
COc1cc(CCC(=O)OCC(=O)Nc2sccc2C(N)=O)cc(OC)c1OC	–	–	–	38.6	–	–	–	–
COc1ccc(CN2C(=O)N3Cc4ccccc4C3CS2(=O)=O)cc1 (stereo not drawn)	·	·	·	–	·	–	·	·
COc1cccc(CC(=O)N(Cc2ccccc2)c2ccccc2C(=O)Nc2cc(OC)ccc2OC)c1	·	·	·	–	·	–	·	·
O=S(=O)(c1ccccc1)N1CCC(O)(CSc2ccc(F)cc2)CC1	–	–	–	40.5	–	–	–	–
COc1ccc(CC(=O)NCc2nn(-c3ccccc3)nc2C)cc1OC	–	–	–	–	–	–	·	·
O=C(c1ccccc1)c1ccc(Cn2cc(-c3ccccc3)nn2)cc1	–	–	–	38	–	–	–	–
Cc1ccc(S(=O)(=O)NCc2ccc(C(=O)N3CCN(c4ccc([N+](=O)[O-])cc4)CC3)cc2)cc1	–	–	–	55	–	–	–	66
CCn1cc(C(=O)NCc2cccc(F)c2)c(=O)c2cc(F)c(N3CCN(C(=O)c4ccco4)CC3)cc21	–	–	–	38	–	–	–	–
Cc1cccc(NC(=O)CSc2nc3ccccc3c(=O)n2C)c1	–	–	–	41	–	–	–	–
C=CCN1[C@@H](CC(C)C)COc2cccc(F)c2S1(=O)=O	·	·	·	–	·	–	·	·
CC(=O)c1c(C)[nH]c(C(=O)OCc2ccccc2)c1C	–	–	–	–	–	–	·	·
COCC(C)n1c(C)cc(C(=O)COC(=O)c2cccn2C)c1C (stereo not drawn)	–	–	–	57.4	–	–	–	50.0
C[C@H]1[C@@H](OC(=O)Nc2cccc(C(F)(F)F)c2)CC[C@@]23CCCN2C(=O)CCC[C@@H]13	·	·	·	–	·	·	·	·
O=C1C=C[C@H]2CC[C@@H](O)[C@@H]1[C@@H]2Sc1ccccc1	·	·	·	–	·	–	·	·
CC1CCc2nc(N)c(C#N)c(-c3cccnc3)c2C1 (stereo not drawn)	72.5	–	62.7	51.7	–	–	14.0	–
CCOC(=O)[C@]12CCCCC/C=C\1N(Cc1ccc(OC)cc1)C(=O)[C@H]2CC(=O)N1CCCC1	·	·	·	–	·	–	·	·
Cc1cc(C)cc(Oc2ccc(N)cc2)c1	–	–	–	51	–	–	20	–
CCCCCCCCCCCCCCCCn1cc[n+](C)c1	–	–	–	47	82	–	–	49
CCN(CC)S(=O)(=O)c1cc(NC(=O)CCCOc2ccc(C(C)=O)cc2)ccc1C	–	–	–	42.4	–	–	–	–
CCCCCCC(=O)N(O)C1CC(=O)N(c2ccc(F)cc2)C1=O (stereo not drawn)	–	–	–	38	–	–	–	44
O=C(O)COc1ccccc1/C=N/NC(=O)CSc1nc2ccccc2s1	–	–	–	–	–	–	·	·
